In PubChem BioAssay AID1347087 (National Center for Advancing Translational Sciences (NCATS), 2019):
Values joined by “and” are separate entries in the source; they are usually repeats but may differ in a detail not shown here. Equal values may be shown once. Inconclusive results are not listed. Active and inactive are the calls of the source. Calls follow the shape of the full dose curve.

experiment: qHTS for Inhibitors of the Functional Ribonucleoprotein Complex (vRNP) of Lassa (LASV) Arenavirus: LASV Confirmatory Screen - GLuc reporter signal; conditions: LASV minigenome vRNP, Gaussia luciferase reporter; series mostly up to 53.9 µM

SMILES | Potency
Cc1ccc2c(c1)C1CN(C)CCC1N2 (configuration not stated) | inactive
S=C(NCc1ccc2c(c1)OCO2)N1CCN(c2ncnc3c2oc2ccccc23)CC1 | 1.77 µM (active)
COc1ccc2c(c1OC)CN1CCc3cc4c(cc3C1C2)OCO4 (configuration not stated) | 21.7 µM (active)
COc1cc2c(cc1OC)CC(=O)N(CCCN(C)C[C@H]1Cc3cc(OC)c(OC)cc31)CC2 | inactive
COc1ccc(Cc2nccc3cc(OC)c(OC)cc23)cc1OC | 3.06 µM (active) and 3.85 µM (active)
Cc1cc(N)c2ccccc2[n+]1CCCCCCCCCC[n+]1c(C)cc(N)c2ccccc21 | 1.37 µM (active)
Oc1cc(Cl)ccc1Oc1ccc(Cl)cc1Cl | 25 µM (active)
Cc1cccc(-c2[nH]c(C(C)(C)C)nc2-c2ccc3c(c2)OCO3)n1 | 3.43 µM (active)
CNCCCC1c2ccccc2C=Cc2ccccc21 | 30.6 µM (active)
CCOC(=O)OCC/C(SC(=O)OCC)=C(\C)N(C=O)Cc1cnc(C)nc1N | inactive
CC[C@@H](C(=O)O)[C@@H]1O[C@@H]([C@@H](C)[C@H](O)[C@H](C)C(=O)[C@H](CC)[C@H]2O[C@]3(C=C[C@@H](O)[C@]4(CC[C@@](C)([C@H]5CC[C@](O)(CC)[C@H](C)O5)O4)O3)[C@H](C)C[C@@H]2C)[C@@H](C)C[C@@H]1C | 0.157 µM (active)
CCCCC/C(C=O)=C\c1ccccc1 | inactive
